Our source for the Potency, outcome and max activation values is PubChem BioAssay (Tox21).

Values without a mark were called inactive. Results filed as inconclusive are left out. Active and inactive are the calls of the source. Unless noted, calls follow the shape of the dose curve; as a rule, active = well fitted curve in the direction sought with a large enough effect in the repeat runs; inconclusive = weak or mixed curves; inactive = no such curve, though single readings can be large; an effect the other way counts as inactive or inconclusive.

The nature of assay [1]: qHTS assay to identify small molecule agonists of the estrogen receptor alpha (ER-alpha) signaling pathway in the presence of an antagonist - cell viability counter screen (AID 1259386).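 Also: series mostly up to about 92 µM; cells exposed to compounds for 22 h at 37 °C before the viability read; nearly all actives have a fitted effect of over 30% in size.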 The gist of the method: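 Cytotoxicity was measured in parallel with the ERE-luciferase agonist screen, in the same wells. The cells were VM7Luc4E2, which endogenously express ER-alpha, and treatment was with compounds plus 10.0nM ICI-182,780 for 22hr.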
For orientation: Quantitative high-throughput screening tests each substance at several concentrations.

Assay [2] deals with Progesterone receptor (Homo sapiens) (UniProt P06401). Nature of the assay: qHTS assay to identify small molecule agonists of the progesterone receptor (PR) signaling pathway (AID 1346784; calls by dose curve; also: nearly all actives have a fitted effect of over 30% in size; also: potency is read from the fitted curve at half-maximal effect). Summed up: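 PR-UAS-bla HEK 293T cells (beta-lactamase reporter under UAS) in 2% charcoal-stripped FBS, dosed with 23 nL compound after 6 hr, incubated 16hr at 37C. LiveBLAzer B/G FRET substrate added, fluorescence read after 2 hours.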
Progesterone receptor (Homo sapiens), sequence (P06401 whole entry, looked up): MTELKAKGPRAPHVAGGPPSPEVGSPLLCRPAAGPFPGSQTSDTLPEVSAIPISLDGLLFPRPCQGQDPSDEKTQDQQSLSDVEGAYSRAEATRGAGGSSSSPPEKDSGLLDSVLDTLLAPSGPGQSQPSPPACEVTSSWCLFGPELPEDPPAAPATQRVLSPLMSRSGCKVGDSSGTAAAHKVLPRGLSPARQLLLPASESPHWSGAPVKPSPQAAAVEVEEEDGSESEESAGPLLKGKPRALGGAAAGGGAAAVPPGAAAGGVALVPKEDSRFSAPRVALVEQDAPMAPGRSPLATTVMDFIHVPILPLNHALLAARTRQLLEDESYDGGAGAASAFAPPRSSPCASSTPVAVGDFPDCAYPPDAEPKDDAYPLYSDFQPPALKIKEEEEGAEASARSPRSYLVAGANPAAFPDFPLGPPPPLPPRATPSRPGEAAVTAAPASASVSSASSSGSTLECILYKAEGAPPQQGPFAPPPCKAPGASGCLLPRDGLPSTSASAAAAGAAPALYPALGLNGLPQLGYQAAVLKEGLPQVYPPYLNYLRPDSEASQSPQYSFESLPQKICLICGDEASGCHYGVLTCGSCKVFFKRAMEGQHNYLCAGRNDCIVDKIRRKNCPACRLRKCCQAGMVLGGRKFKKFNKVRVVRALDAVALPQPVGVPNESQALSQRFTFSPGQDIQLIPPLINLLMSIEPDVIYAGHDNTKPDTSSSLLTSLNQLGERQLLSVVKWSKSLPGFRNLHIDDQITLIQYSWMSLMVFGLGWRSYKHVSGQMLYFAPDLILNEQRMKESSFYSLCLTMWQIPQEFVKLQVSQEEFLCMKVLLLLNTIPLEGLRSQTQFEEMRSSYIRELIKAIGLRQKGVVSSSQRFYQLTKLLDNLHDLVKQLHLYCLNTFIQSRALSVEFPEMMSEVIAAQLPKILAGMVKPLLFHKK

Assay [3] has the same target. Nature of the assay: qHTS assay to identify small molecule antagonists of the progesterone receptor (PR) signaling pathway (AID 1346795; active = well fitted inhibition curve with a large enough effect in the signal ratio in the repeat runs, not every such curve was filed as active; the % refers to the signal ratio). Summed up: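 PR-UAS-bla HEK293T cells with beta-lactamase reporter under UAS control, in 2% charcoal-stripped FBS, treated with compounds plus 1 nM promegestone (R5020, final) for 16 hr at 37C. Read-out: FRET beta-lactamase substrate fluorescence after 2 hr at room temperature.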

Assay [4] can be described thus: qHTS assay to identify small molecule antagonists of the progesterone receptor (PR) signaling pathway - cell viability counter screen (AID 1346798). Also: series mostly up to about 92 µM; nearly all actives have a fitted effect of over 50% in size. Summed up:
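PR-UAS-bla HEK293T cells, 3,000/well in 2% charcoal-stripped FBS medium, dosed with compounds plus R5020 agonist and incubated 16 h at 37C. Viability then measured in the same wells by CellTiter-Glo luminescence after 30 min at RT.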

A short description of assay [5]: qHTS assay to identify small molecule agonists of the progesterone receptor (PR) signaling pathway - cell viability counter screen (AID 1346799; calls by dose curve; also: nearly all actives have a fitted effect of over 45% in size). The gist of the method: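 Counter screen in the PR-UAS-bla HEK293T wells (2% charcoal-stripped FBS, 16 h compound exposure at 37 C) after the bla read. CellTiter-Glo added, 30 min at room temperature, luminescence read as cell viability.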

Assay [6] in a line: qHTS assay to identify small molecule antagonists of the TGF-beta/Smad signaling pathway - cell viability counter screen (AID 1346824). Also: nearly all actives have a fitted effect of over 50% in size. The gist of the method: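 SBE-bla HEK 293T cells, incubated overnight, then compound plus 0.25 ng/mL TGF-beta1 (stock added) for 5 hr at 37 C. Viability was read in the same wells by CellTiter-Glo luminescence after 30 min at room temperature.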

Assay [7] in a line: qHTS assay to identify small molecule agonists of the TGF-beta/Smad signaling pathway (AID 1346859; active = well fitted activation curve with a large enough effect in the signal ratio in the repeat runs, not every such curve was filed as active; the % refers to the signal ratio; also: series mostly up to about 77 µM). The gist of the method:
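SBE-bla HEK293T cells plated overnight, then compound exposure for 5 h at 37 C. Beta-lactamase reporter read with LiveBLAzer B/G FRET substrate after 2 h at room temperature, fluorescence at 405 nm excitation, 460/530 nm emission.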

For assay [8], the target named is Thyrotropin-releasing hormone receptor (Homo sapiens) (UniProt P34981). Nature of the assay: qHTS assay to identify small molecule antagonists of the thyrotropin-releasing hormone receptor (TRHR) signaling pathway (AID 1346877; active = well fitted inhibition curve with a large enough effect in the repeat runs, not every such curve was filed as active; also: series mostly up to about 51 µM). The gist of the method:
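Antagonism is measured as suppression of the calcium response to 1 nM TRH in TRHR-HEK293 cells that have been dye-loaded for 2 h at 37 °C after overnight plating. Each compound is tested at 15 concentrations in triplicate.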

The nature of assay [9]: Human pregnane X receptor (PXR) small molecule agonists, qHTS cell viability counter screen (AID 1346977). Also: nearly all actives have a fitted effect of over 50% in size. Summed up: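 PXR-Luc HepG2 cells (2,000/well, 5% charcoal-stripped FBS) preincubated 5 hr, then exposed to compounds 24 hr at 37 C. Viability read in the same wells by CellTiter-Fluor fluorescence, reagent added at 23 hr, 1 hr incubation.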
The nature of assay [10]: Caspase-3/7 induction in HepG2 cells by small molecules, qHTS assay (AID 1346978). Also: nearly all actives have a fitted effect of over 15% in size. The gist of the method:
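Wild-type HepG2 cells, 2,000/well, settled 5 hr at 37 C and 5% CO2, then compound-treated for 17 hr; caspase-3/7 activity read by luminescent Caspase-Glo 3/7 after 30 min at room temperature.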

Assay [11] in a line: Caspase-3/7 induction in CHO-K1 cells by small molecules, qHTS cell viability counter screen (AID 1346979). Also: nearly all actives have a fitted effect of over 35% in size. The gist of the method:
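Wild-type CHO-K1 cells (1,500/well) treated with compound after 5 h plating; after 16 h at 37C, viability read as CellTiter-Fluor fluorescence following 1 h reagent incubation, in the same wells as the caspase read.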

Assay [12] can be described thus: Caspase-3/7 induction in CHO-K1 cells by small molecules, qHTS assay (AID 1346980). Also: nearly all actives have a fitted effect of over 15% in size. Summed up: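 Wild-type CHO-K1 cells exposed to compounds for 17hr at 37 C, 5% CO2. Caspase-3/7 activity then measured by Caspase-Glo 3/7 luminescence after 30min at room temperature.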
Assay [13] can be described thus: Caspase-3/7 induction in HepG2 cells by small molecules, qHTS cell viability counter screen (AID 1346981). Also: series mostly up to about 92 µM; nearly all actives have a fitted effect of over 30% in size. The gist of the method: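 Cell viability is measured as a cytotoxicity counter screen alongside the Caspase-Glo 3/7 readout in identical wells. Wild-type HepG2 cells are treated with test compounds for 16 hr at 37 C before CellTiter-Fluor addition and a 1-hr incubation.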

Assay [14] has as its target Nuclear receptor subfamily 1 group I member 2 (Rattus norvegicus) (UniProt Q9R1A7). Nature of the assay: Rat pregnane X receptor (rPXR) activation by small molecules, qHTS assay (AID 1346983). Also: nearly all actives have a fitted effect of over 20% in size. To be noted: rPXR luciferase reporter cells, One-Glo luminescence, 24 h; max activation: active compounds read high. Summed up:
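Cell-based rPXR activation assay: rPXR cells, 2,000 per well, rested 5hr at 37 C, then exposed to compounds in DMSO for 24 hr at 37 C. Luciferase activity read by One-Glo luminescence after 30 min at room temperature.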

Assay [15] has as its target Nuclear receptor subfamily 1 group I member 2 (Homo sapiens) (UniProt O75469). Nature of the assay: CYP3A4 induction through human pregnane X receptor (PXR) by small molecules, qHTS assay (AID 1346984). Also: nearly all actives have a fitted effect of over 40% in size. The gist of the method: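 Quantitative HTS in DPX-2 cells, i.e. HepG2 transfected with PXR response element and CYP3A4-promoter luciferase. Compounds in DMSO incubated 24hr at 37C; then P450-Glo CYP3A4 substrate, 3uM final, 3hr; One-Glo luminescence.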

The target is the same in assay [16]. Nature of the assay: Human pregnane X receptor (PXR) activation by small molecules, qHTS assay (AID 1346985). Also: nearly all actives have a fitted effect of over 40% in size. Summed up: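 DPX-2 cells (HepG2 co-transfected with a PXR response element and a CYP3A4-promoter luciferase construct) were seeded at 2,000 per well, rested 5 hr at 37C, then exposed to DMSO-dissolved compounds for 24 hr. Activation was read as luciferase luminescence.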

Assay [17] concerns the target Acetylcholinesterase (Homo sapiens) (UniProt P22303). Nature of the assay: Acetylcholinesterase (AChE) small molecule antagonists: colormetric cell-based qHTS assay (AID 1347395; calls by dose curve; also: nearly all actives have a fitted effect of over 30% in size). Summed up:
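SH-SY5Y cells attached overnight, exposed to compound 30 min at 37 C, then given DTNB/acetylthiocholine; after 90 min at 37 C, colorimetric thiocholine read gives cellular AChE activity.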

A short description of assay [18]: qHTS assay to identify small molecule agonists of the TGF-beta/Smad signaling pathway - cell viability counter screen (AID 1346829). Also: top concentration of the series differs between compounds; nearly all actives have a fitted effect of over 45% in size. The gist of the method:
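After overnight seating at 37 C and 5% CO2, reporter cells got compounds for 5 hr and FRET substrate for 2 hr; cell viability then came from CellTiter-Glo luminescence.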

Assay [19] has as its target Thyrotropin-releasing hormone receptor (Homo sapiens) (UniProt P34981). Nature of the assay: qHTS assay to identify small molecule agonists of the thyrotropin-releasing hormone receptor (TRHR) signaling pathway (AID 1346891; calls by dose curve; also: series mostly up to about 58 µM). Summed up:
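HEK293 cells expressing TRHR plated 18 h at 37 C/5% CO2, calcium dye-loaded 2 h at 37 C, then compound added (agonist mode); kinetic calcium fluorescence read 3 min at 1 s intervals; 15 concentrations in triplicate.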

Assay [20] addresses Nuclear receptor subfamily 1 group I member 2 (Homo sapiens) (UniProt O75469). Nature of the assay: Human pregnane X receptor (PXR) small molecule agonists, qHTS assay (AID 1346982). Also: nearly all actives have a fitted effect of over 35% in size. Also: potency is read from the fitted curve at half-maximal effect. Summed up:
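Cells: HepG2 stably carrying PXR-Luc. Medium held 5% charcoal-stripped FBS. Compounds in DMSO added after 5 hr plating, incubated 24 hr, then luminescence quantified with ONE-Glo.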
% is scaled to controls: 0 for no effect and ±100 for the full control effect.

Acetylcholinesterase (Homo sapiens), sequence (P22303 whole entry, looked up): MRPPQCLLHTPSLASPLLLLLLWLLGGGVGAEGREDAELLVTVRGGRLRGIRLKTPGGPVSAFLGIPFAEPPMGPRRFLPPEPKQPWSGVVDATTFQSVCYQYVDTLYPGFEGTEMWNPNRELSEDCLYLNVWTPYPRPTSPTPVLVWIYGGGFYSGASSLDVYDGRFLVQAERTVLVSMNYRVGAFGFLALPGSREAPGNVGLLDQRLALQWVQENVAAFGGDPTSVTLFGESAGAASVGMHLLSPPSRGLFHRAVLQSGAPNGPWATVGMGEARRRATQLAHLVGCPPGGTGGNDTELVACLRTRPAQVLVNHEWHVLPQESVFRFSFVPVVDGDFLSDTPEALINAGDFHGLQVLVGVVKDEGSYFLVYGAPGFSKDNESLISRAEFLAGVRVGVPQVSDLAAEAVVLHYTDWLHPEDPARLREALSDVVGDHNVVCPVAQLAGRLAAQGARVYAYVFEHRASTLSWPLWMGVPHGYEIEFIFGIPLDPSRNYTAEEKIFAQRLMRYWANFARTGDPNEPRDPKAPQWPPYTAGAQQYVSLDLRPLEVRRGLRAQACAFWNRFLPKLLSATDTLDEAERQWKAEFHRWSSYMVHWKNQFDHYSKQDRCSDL
Nuclear receptor subfamily 1 group I member 2 (Homo sapiens), sequence (O75469 whole entry, looked up): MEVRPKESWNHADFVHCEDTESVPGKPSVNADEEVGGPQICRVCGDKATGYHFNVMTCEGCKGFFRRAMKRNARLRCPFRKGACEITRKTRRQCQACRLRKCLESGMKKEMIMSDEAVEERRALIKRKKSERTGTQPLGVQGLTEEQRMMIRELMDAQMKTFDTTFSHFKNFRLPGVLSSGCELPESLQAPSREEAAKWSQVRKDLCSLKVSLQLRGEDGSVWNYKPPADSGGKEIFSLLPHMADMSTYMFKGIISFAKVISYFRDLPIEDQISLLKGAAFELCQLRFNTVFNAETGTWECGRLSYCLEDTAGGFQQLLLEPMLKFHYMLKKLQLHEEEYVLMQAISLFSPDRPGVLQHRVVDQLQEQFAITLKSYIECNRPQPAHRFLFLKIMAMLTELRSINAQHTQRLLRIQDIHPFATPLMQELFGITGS
Thyrotropin-releasing hormone receptor (Homo sapiens), sequence (P34981 whole entry, looked up): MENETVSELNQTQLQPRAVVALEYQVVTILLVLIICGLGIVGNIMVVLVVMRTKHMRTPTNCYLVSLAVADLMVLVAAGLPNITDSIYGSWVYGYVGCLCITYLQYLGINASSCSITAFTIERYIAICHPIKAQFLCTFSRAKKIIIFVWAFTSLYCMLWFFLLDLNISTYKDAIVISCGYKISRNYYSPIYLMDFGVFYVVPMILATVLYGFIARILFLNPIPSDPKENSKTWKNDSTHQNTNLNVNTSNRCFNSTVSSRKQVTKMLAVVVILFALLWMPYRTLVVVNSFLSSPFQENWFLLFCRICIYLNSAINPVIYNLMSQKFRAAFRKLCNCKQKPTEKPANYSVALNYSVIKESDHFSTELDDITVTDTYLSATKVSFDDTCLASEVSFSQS
Nuclear receptor subfamily 1 group I member 2 (Rattus norvegicus), sequence (Q9R1A7 whole entry, looked up): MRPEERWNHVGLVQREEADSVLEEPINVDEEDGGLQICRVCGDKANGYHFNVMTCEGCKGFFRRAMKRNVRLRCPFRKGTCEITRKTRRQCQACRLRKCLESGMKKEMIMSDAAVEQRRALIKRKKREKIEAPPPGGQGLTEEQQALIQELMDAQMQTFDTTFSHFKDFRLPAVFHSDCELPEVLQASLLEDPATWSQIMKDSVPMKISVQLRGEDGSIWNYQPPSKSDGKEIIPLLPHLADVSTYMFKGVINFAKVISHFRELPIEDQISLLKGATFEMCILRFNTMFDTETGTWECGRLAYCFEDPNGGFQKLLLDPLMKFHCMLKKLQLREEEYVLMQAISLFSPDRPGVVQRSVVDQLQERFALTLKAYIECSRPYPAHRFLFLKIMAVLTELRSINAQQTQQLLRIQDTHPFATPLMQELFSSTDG

As to `O=C1CN=C(c2ccccc2)c2cc([N+](=O)[O-])ccc2N1`, the Potency entry in [1], in assay [2], in [3], in [4], in [5] and in assay [6] was “inactive” throughout. In addition, the Potency result in [9], in [10], in [11], in assay [12], in assay [13] and in assay [15] was “inactive” throughout. Further, the Potency result in assay [16] and in assay [17] was “inactive” throughout. Besides, the result in assay [7] and in [8] was inactive. The max activation in assay [14] was -2.6%.

As for `Cc1nc(N)nc(N)n1`, the Potency result in assay [1], in [2], in assay [3], in assay [4], in assay [5] and in assay [9] was “inactive” each time. Moreover, the Potency entry in assay [10], in [11], in assay [12], in assay [13], in assay [20] and in [17] was “inactive” throughout. Also, the compound was classed as inactive in assay [18], in [7], in [8] and in assay [19].

Regarding `COc1cc(C[C@@H](C)N)c(OC)cc1C`, the Potency result in [1], in assay [2], in assay [3], in [4], in [6] and in assay [10] was “inactive” each time. Further, the Potency result in assay [11], in [13], in assay [20] and in assay [17] was “inactive” throughout. The compound was classed as inactive in assay [18], in [7], in [8] and in assay [19].

On to `O=C(O)C(Br)CBr` (centres undefined), for which the Potency entry in assay [1], in assay [3], in [4], in [5], in assay [6] and in [9] was “inactive” in each case. The Potency entry in [10], in assay [12], in assay [13] and in assay [17] was “inactive” throughout. Moreover, the Potency is 5.54 µM (active) in [2] and 62.2 µM (active) in [20]. Besides, the result in assay [7], in assay [8] and in assay [19] was inactive.

In the case of `COc1cc(OC)nc(Oc2cccc(Oc3nc(OC)cc(OC)n3)c2C(=O)O)n1`, the Potency entry in assay [1], in assay [2], in [3], in assay [4], in assay [6] and in [9] was “inactive” in each case. Moreover, the Potency entry in assay [10], in [11], in assay [12], in assay [13], in assay [20] and in assay [17] was “inactive” in each case. The call in assay [7] and in assay [8] was inactive.

With `COC(=O)COc1ccc(Cl)cc1Cl`, the Potency result in [1], in [2], in [3], in assay [4], in assay [5] and in assay [6] was “inactive” throughout. The Potency result in assay [9], in assay [10], in assay [12], in [20] and in [17] was “inactive” throughout. Further, the compound was classed as inactive in [8] and in assay [19].

Consider `COc1cc(OC)nc(NC(=O)NS(=O)(=O)c2ncccc2C(=O)N(C)C)n1`, for which the Potency entry in [1], in [2], in assay [3], in [4], in [5] and in [6] was “inactive” in each case. Also, the Potency entry in assay [9], in assay [10], in [11], in assay [12], in [13] and in [20] was “inactive” in each case. In assay [17], the Potency entry was “inactive”. In addition, the result in assay [7], in assay [8] and in [19] was inactive.

Turning to `CC1CN1P(=O)(N1CC1C)N1CC1C` (centres undefined), the Potency entry in [1], in assay [2], in assay [3], in [4], in assay [6] and in assay [9] was “inactive” each time. The Potency entry in [10], in assay [11], in [13], in assay [20] and in assay [17] was “inactive” throughout. Also, the call in [7] and in [8] was inactive.

On to `N#CCCC#N`, for which the Potency result in [1], in assay [2], in assay [3], in assay [4], in assay [5] and in [6] was “inactive” throughout. Besides, the Potency entry in assay [9], in assay [10], in assay [11], in assay [12], in assay [13] and in assay [20] was “inactive” in each case. In [17], the Potency entry is “inactive”. For the same compound, the call in assay [7], in assay [8] and in [19] was inactive.
